From PubChem BioAssay
Values joined by “and” are separate entries in the source; they are usually repeats but may differ in a detail not shown here. Equal entries are not always repeated. Active and inactive are the calls of the source.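 How the source made its calls, unless noted: active means thallium flux through the channel raised or lowered by more than 3 SD from vehicle-only wells, actives on both sides; inactive means the rest.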

Columns and labels:
[1] = tested on: Hepatitis C virus NS3 helicase; assay: HCV NS3 helicase inhibitors, primary screen, biochemical, fluorescence polarization, NIH Clinical Collection (AID 743270; call rule not given here); conditions: NS3 helicase binding to Cy5-dT15 DNA, stronger effect = higher value, concentration not given here
[2] = target: Single-stranded DNA-binding protein (Escherichia coli (strain K12)) (UniProt P0AGE0); assay: E. coli SSB displacement from DNA, counter-screen for HCV NS3 helicase inhibitor project, biochemical, fluorescence polarization, NIH Clinical Collection (AID 743271; in the data active means inhibition above about 28%); conditions: stronger effect = higher value, concentration not given here
[3] = fluorescence interference in NS3h assay format, artefact control for HCV NS3 helicase inhibitor project, biochemical, NIH Clinical Collection (AID 743272; call rule not given here;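 further: HCV NS3 helicase with a Cy5 labelled single stranded DNA probe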); conditions: fluorescence interference counterscreen, stronger effect = lower value
[4] = stimulators of nuclear beta-catenin in C2C12, primary screen, imaging, WNT3A-conditioned medium, mouse C2C12, NPC library (AID 1117326; in the data active means nuclear beta-catenin stimulation mostly above about 4.2%, no sharp cut-off; inactive means mostly below about 10%); conditions: stronger effect = higher value
[5] = stimulators of insulin release from INS-1E, primary screen, cell-based, 5 mM glucose, NPC library (AID 1117329;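 active means compound raises insulin release from rat beta cells at 5 mM glucose, no numeric limit stated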); conditions: rat INS-1E insulin secretion, at 10 µM, stronger effect = higher value
[6] = growth inhibition of GSK3B-pretreated HCT116 cells – cell-based, CellTiter-Glo, 0.2 to 20 µM (AID 1117336;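 active means compounds lowering colon cancer cell viability after pretreatment blocking the GSK3B kinase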); conditions: HCT116 viability after GSK3B inhibitor, at 20 µM, stronger effect = higher value
[7] = inhibition of endothelial tube formation, primary screen, imaging, VEGF stimulated, CD31 staining, tube area, NPC library (AID 1117340;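 active means compound that reduces growth-factor-driven endothelial tube area in a mixed cell culture, no cutoff stated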); conditions: VEGF-stimulated ADSC/ECFC co-culture, at 10 µM, stronger effect = higher value
[8] = glucagon-like peptide 1 release enhancers, primary assay, NCI-H716 cell line, NPC library (AID 1117341;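 active means compound raises GLP1 secretion from the human gut endocrine cells, with no numeric limit stated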); conditions: NCI-H716 cells, at 10 µM, stronger effect = higher value
[9] = HCT116 colon cancer cell growth inhibition, primary screen, CellTiter-Glo luminescence, NPC library (AID 1117342;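 active means compounds that lower survival of HCT116 colon cancer cells in the luminescence readout, no numeric limit stated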); conditions: at 20 µM (top of the series)
[10] = CellTiter-Glo luminescent readout of SW480 viability loss, NPC library primary (AID 1117343;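 active means compounds that lower viability of the colon cancer cells in the luminescence readout, with no numeric limit stated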); conditions: CellTiter-Glo luminescence; at 20 µM (top of the series)
[11] = decreased DLD-1 cellular survival, CellTiter-Glo luminescent readout, NPC compound collection, primary HTS (AID 1117346;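 active means compounds that lower survival of DLD-1 colon cancer cells in the luminescence readout, no cutoff given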); conditions: DLD-1 viability, CellTiter-Glo luminescence; at 20 µM (top of the series)
[12] = target: 6-phosphogluconate dehydrogenase, decarboxylating (Homo sapiens) (UniProt P52209); assay: 6PGD enzyme inhibitors, primary screen, biochemical, human, recombinant enzyme, NADPH absorbance (AID 1159550;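 active means at least 20% inhibition of 6-phosphogluconate dehydrogenase activity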); conditions: recombinant 6PGD, NADPH absorbance 341 nm; at 10 µM; stronger effect = higher value
[13] = differential killing of epithelial or mesenchymal cells, primary screen, imaging, PC-3E GFP, TEM4-18 mCherry, co-culture (AID 1345086;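 active means compounds killing one labelled cell type while sparing the other, by normalised counts and ratio limits, not self-fluorescent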;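 on all read-outs here: cells exposed to compound for 72 h before imaging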;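 on red/green cell ratio (normalised): normalised mesenchymal count divided by normalised epithelial count so high means epithelial killing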); conditions: imaging cell counts, at 1 µM; for red/green cell ratio (normalised): actives lie on both sides, counts scaled to control wells, 1 = unselective
[14] = sensitizers of A549 cells to miR-34 induction, primary screen, imaging, A549 dox-inducible miR-34, nuclei and caspase counts (AID 1347080;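 active means compounds whose cell count with miR-34 switched on is under 0.7 times the count with it off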); conditions: A549 miR-34 inducible, Hoechst nuclei count, 48 h
[15] = survival rescue of mitochondrial mutant cells in low glucose, primary screen, MELAS cybrids, Rieske KO mouse fibroblasts, CellTiter-Glo (AID 1508586;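 active means mean z-score across replicates of 1.96 or higher in either the MELAS or the Rieske mutant cell line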;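 further: z relative to plate mean and SD of compound and empty wells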)
[16] = target: NAD(+) hydrolase SARM1 (Homo sapiens) (UniProt Q6SZW1); assay: SARM1 TIR NADase inhibitors, cell lysate, NAD-Glo luminescence (AID 1508614;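 active means compound whose remaining NAD level is above about 45 nM, limit read from the data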); conditions: SAM-TIR HEK293T lysate NADase, at 1 µM, stronger effect = higher value
[17] = target: Mitogen-activated protein kinase 7 (Homo sapiens) (UniProt Q13164); assay: ERK5 transactivation activators in reporter cells, primary screen, cell-based, HTS (AID 1508626;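 active means luciferase signal above three times the same-plate solvent-only control wells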;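 further: luciferase driven by Gal4-ERK5 fusion binding five Gal4 sites before minimal TATA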); conditions: HeLa Gal4-ERK5 transactivation, 18 h, at 5 µM, stronger effect = higher value
F380Y = assay: modulators of BK channel variants, profiling panel, selectivity assay, cell-based, U2OS BacMam, thallium flux, beta subunits (AID 1259406); conditions: at 30 µM;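 further: initial slope of Thallos dye fluorescence rise after thallium is added; log ratio against the mean of 0.3% DMSO vehicle wells on the same plate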
F380Y/beta2Delta = assay: as above; conditions: at 30 µM
[18] = target: Calcium-activated potassium channel subunit alpha-1 (Homo sapiens) + Leucine-rich repeat-containing protein 26 (Homo sapiens) (UniProt Q12791+Q2I0M4); assay: as above; conditions: F380Y/Slo1WT/gamma1, at 30 µM
[19] = measured here: epithelial PC-3E GFP cell survival
[20] = measured here: mesenchymal TEM4-18 mCherry cell survival
[21] = stronger effect = lower value, cell number ratio, induced over uninduced
[22] = measured here: relative caspase fold change +Dox/-Dox
[23] = measured here: total cells with miR-34 induction, stronger effect = lower value
[24] = measured here: total cells without miR-34 induction
[25] = MELAS cybrid survival, CellTiter-Glo 48 h, stronger effect = higher value
[26] = Rieske KO mouse fibroblast survival, CellTiter-Glo 72 h

Sequence of 6-phosphogluconate dehydrogenase, decarboxylating (Homo sapiens) (P52209 whole entry, looked up): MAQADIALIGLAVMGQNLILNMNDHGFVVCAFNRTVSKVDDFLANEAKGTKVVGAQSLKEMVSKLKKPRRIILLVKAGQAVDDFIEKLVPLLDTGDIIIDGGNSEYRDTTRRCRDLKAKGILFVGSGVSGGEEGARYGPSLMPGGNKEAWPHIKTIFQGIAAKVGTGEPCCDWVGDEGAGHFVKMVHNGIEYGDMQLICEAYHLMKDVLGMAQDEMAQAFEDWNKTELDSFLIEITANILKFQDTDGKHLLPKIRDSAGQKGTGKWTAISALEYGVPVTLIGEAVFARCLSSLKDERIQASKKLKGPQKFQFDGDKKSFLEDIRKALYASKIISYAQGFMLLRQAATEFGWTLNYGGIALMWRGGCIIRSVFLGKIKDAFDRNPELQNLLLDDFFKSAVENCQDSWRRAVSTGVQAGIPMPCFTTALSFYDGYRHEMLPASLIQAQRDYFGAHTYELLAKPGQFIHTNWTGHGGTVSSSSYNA
Sequence of Calcium-activated potassium channel subunit alpha-1 (Homo sapiens) + Leucine-rich repeat-containing protein 26 (Homo sapiens) (Q2I0M4 whole entry, looked up, one chain of several): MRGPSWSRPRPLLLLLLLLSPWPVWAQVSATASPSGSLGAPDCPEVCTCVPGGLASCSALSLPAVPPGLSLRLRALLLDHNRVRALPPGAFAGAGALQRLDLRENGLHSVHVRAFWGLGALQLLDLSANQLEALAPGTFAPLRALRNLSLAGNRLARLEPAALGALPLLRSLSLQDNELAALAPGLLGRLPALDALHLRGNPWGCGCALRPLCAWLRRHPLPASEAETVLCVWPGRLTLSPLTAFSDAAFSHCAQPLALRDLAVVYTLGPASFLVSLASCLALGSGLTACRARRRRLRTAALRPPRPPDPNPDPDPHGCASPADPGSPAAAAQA
Sequence of NAD(+) hydrolase SARM1 (Homo sapiens) (Q6SZW1 whole entry, looked up, the tested form may be a part): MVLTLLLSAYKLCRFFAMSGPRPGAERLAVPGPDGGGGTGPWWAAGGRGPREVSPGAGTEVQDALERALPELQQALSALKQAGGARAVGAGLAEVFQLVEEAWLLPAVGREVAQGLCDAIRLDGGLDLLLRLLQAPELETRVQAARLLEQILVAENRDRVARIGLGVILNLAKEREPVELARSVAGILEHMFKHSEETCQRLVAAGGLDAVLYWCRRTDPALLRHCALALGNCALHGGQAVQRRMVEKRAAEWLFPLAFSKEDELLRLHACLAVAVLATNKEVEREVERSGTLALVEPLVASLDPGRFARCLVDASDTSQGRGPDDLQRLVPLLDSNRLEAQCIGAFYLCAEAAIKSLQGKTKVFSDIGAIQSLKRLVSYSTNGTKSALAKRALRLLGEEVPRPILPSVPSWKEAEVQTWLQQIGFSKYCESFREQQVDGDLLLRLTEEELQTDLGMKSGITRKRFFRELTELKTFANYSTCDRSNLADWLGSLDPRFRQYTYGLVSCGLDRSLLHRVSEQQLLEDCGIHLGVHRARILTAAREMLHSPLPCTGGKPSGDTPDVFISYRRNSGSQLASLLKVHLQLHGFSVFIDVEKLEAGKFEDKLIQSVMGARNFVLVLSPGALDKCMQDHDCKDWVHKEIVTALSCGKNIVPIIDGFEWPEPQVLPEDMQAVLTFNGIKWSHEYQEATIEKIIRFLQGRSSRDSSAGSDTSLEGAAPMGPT
Sequence of Mitogen-activated protein kinase 7 (Homo sapiens) (Q13164 whole entry, looked up, the tested form may be a part): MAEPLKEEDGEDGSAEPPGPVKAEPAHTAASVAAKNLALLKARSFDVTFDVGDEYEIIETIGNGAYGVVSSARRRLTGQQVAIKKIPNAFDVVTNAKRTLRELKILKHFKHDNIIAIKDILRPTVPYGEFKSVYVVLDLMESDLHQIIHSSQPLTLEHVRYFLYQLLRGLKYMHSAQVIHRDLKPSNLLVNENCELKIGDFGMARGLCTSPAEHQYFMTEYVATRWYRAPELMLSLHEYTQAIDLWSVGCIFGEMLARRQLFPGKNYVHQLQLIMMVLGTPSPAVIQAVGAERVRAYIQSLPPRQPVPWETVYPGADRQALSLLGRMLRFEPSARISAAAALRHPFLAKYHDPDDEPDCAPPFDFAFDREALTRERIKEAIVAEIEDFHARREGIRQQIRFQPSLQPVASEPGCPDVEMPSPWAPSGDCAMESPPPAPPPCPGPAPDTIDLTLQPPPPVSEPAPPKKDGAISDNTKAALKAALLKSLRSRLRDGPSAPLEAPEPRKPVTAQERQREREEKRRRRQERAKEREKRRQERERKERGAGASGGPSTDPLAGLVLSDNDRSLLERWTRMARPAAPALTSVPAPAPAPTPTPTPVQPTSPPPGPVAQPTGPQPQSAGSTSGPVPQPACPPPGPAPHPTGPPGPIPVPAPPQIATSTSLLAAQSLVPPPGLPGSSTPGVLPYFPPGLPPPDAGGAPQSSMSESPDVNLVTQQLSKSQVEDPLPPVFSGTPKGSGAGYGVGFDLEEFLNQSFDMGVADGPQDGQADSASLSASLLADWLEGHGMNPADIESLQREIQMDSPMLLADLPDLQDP

Nc1ccc(S(=O)(=O)c2ccc(N)cc2)cc1
0.158: z-score [15, 26]
10800 and 9580 and 11700: cell count [14, 24]
1.14: normalised cell number [13, 19]
-0.4%: nuclear beta-catenin stimulation ([4]; stimulation, at 2 µM)
inactive: inhibition [1] -3.18% | inhibition [2] 0.29% | fluorescence ratio [3] 0.95 | nuclear beta-catenin stimulation ([4]; at 10 µM) -0.7% | insulin secretion stimulation [5] -2.3% | viability decrease [6] -8.05% | tube area decrease [7] 8.8% | GLP1 secretion stimulation [8] -1.2% | inhibition of viability [9] 1.3% | viability decrease (inhibition) [11] 7.95% | inhibition [12] 14.4% | red/green cell ratio (normalised) [13] 1.31 | fold change [14, 21] 0.912 and 0.897 and 0.875 | z-score [15, 25] 0.848 | remaining NAD [16] 10 nM | luciferase signal [17] 32 AU | log fold change Tl+ flux (F380Y) 0.0363 | log fold change Tl+ flux (F380Y/beta2Delta) 0.0421 | log fold change Tl+ flux [18] -0.0163
2.46 and 1.04 and 1.7: fold change [14, 22]
9830 and 8600 and 10200: cell count [14, 23]
active: viability decrease (inhibition) [10] 59.5%
1.49: normalised cell number [13, 20]

CC(C)(C)NCC(O)c1cc(O)cc(O)c1 (stereo not drawn)
0.91: normalised cell number [13, 19]
inactive: inhibition [1] -2.27% | inhibition [2] -3.53% | fluorescence ratio [3] 1.04 | nuclear beta-catenin stimulation ([4]; at 10 µM) 1.5% | insulin secretion stimulation [5] -1% | viability decrease [6] -25.1% | tube area decrease [7] -9.7% | GLP1 secretion stimulation [8] 1.4% | inhibition of viability [9] 3.9% | viability decrease (inhibition) [10] 20.2% | viability decrease (inhibition) [11] -3.5% | inhibition [12] -13.6% | red/green cell ratio (normalised) [13] 1.28 | z-score [15, 25] -0.672 | remaining NAD [16] 10 nM | luciferase signal [17] 108 AU | log fold change Tl+ flux (F380Y) 0.00388 | log fold change Tl+ flux (F380Y/beta2Delta) 0.0185 | log fold change Tl+ flux [18] 0.00552
3.1%: nuclear beta-catenin stimulation ([4]; stimulation, at 2 µM)
10100 and 11300 and 12600: cell count [14, 24]
1.16: normalised cell number [13, 20]
-0.203: z-score [15, 26]

NS(=O)(=O)c1cc2c(cc1C(F)(F)F)NCNS2(=O)=O
inactive: inhibition [1] -3.18% | inhibition [2] -0.48% | fluorescence ratio [3] 0.93 | nuclear beta-catenin stimulation ([4]; at 10 µM) -1% | insulin secretion stimulation [5] -0.5% | viability decrease [6] -8.5% | tube area decrease [7] -8.6% | GLP1 secretion stimulation [8] 0.4% | inhibition of viability [9] -2% | viability decrease (inhibition) [10] 10.4% | viability decrease (inhibition) [11] -13.4% | inhibition [12] -4.61% | red/green cell ratio (normalised) [13] 1.07 | fold change [14, 21] 0.934 and 0.925 and 0.803 | z-score [15, 25] 0.119 | remaining NAD [16] 10 nM | luciferase signal [17] 40 AU | log fold change Tl+ flux (F380Y) -0.0227 | log fold change Tl+ flux (F380Y/beta2Delta) 0.0255 | log fold change Tl+ flux [18] -0.0239
1%: nuclear beta-catenin stimulation ([4]; stimulation, at 2 µM)
0.95: normalised cell number [13, 19]
0.185: z-score [15, 26]
2.9 and 1.27 and 0.875: fold change [14, 22]
10100 and 9100 and 10600: cell count [14, 23]
1.02: normalised cell number [13, 20]
10900 and 9840 and 13200: cell count [14, 24]
